According to PubChem BioAssay AID651820 (National Center for Advancing Translational Sciences (NCATS), 2012):
“And” between values parts separate entries of the source, which are not always exact repeats. Identical values can stand only once. In all, about 340,000 compounds went through this assay and about 12,000 (3.5%) were called active. Roughly 18% stayed inconclusive and do not appear here. The sample as a whole holds a higher share of actives than the screen did. A number with no mark means an inactive call. The call rests on the fitted dose curve; in most records, active means well fitted inhibition curve with a large enough effect; inconclusive means small, poorly fitted or top-dose-only effect, or another doubt; inactive means no such curve, though single readings can be large or run the other way.

assay: qHTS Assay for Inhibitors of Hepatitis C Virus (HCV); conditions: Huh7.5.1 HCVcc-Cre infection, luciferase reporter, 44 h; series mostly up to 41.8 µM; activity change, negative = inhibition: at the top concentration
Method in brief: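 Cells seeded at 1,000/well and cultured 4 h, then compounds added followed by HCVcc-Cre virus (~0.5 moi). After 44 h further culture, luciferase substrate was added, plates held 15 min at room temperature, and luminescence read for 15 sec.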
On the % scale 0 is the no-effect control and ±100 the full control effect; potency means the concentration at half of the fitted maximal effect.

Compound	activity change, negative = inhibition	Potency
Cc1ccc(S(=O)(=O)N2[C@@H](c3ccc(Br)cc3)C(C(=O)O)=C[C@H]2CC2CCCC2)cc1	4.65%	
COc1cc(OC)cc(C(=O)Nc2ccc(S(=O)(=O)Nc3cc(C)on3)cc2)c1	21.4%	
COc1ccc(/C=N/NS(=O)(=O)c2ccc(NC(C)=O)cc2)cc1	-10.6%	
Cc1cc(C(=O)OCC(=O)N2C(C)CCCC2C)c2ccccc2n1 (centres undefined)	-14.7%	
COc1cc(OC)cc(C(=O)NCC(=O)OCC(=O)NC(C)CCc2ccccc2)c1 (centres undefined)	4.6%	
Cc1ccc(S(=O)(=O)N2CCN(C(=O)c3ccc(-n4cncn4)c([N+](=O)[O-])c3)CC2)cc1	-1.61%	
CCOC(=O)c1ccc(NC(=O)CCn2c(=O)oc3ccccc32)cc1	24.3%	
CCN(CC(=O)Nc1ccc(OC)cc1)C(=O)c1ccc(=O)n(Cc2ccccc2)n1	0.141%	
COC(=O)[C@]1(C)N[C@H](c2ccc(-c3ccc(Cl)c(Cl)c3)cc2)[C@@H]2C(=O)N(C)C(=O)[C@@H]21	-8.54%	
Cc1cccc(NC(=O)c2cccc(C(F)(F)F)c2)c1	-13%	
Cc1ccsc1C(=O)OCC(=O)NCCc1ccccc1	-13.2%	
S=c1[nH]nc(NCCc2ccccc2)s1	2.55%	
O=C(CN1C(=O)NC2(CCCC2)C1=O)Nc1cc(C(F)(F)F)ccc1N1CCOCC1	16.6%	
O=C(CSc1ccccc1)Nc1cccc(S(=O)(=O)N2CCOCC2)c1	-12.6%	
O=C(OCCOc1ccccc1F)c1cc(S(=O)(=O)N2CCOCC2)ccc1F	-3.68%	
COC(=O)C1=C(c2cc3ccccc3o2)C[C@@H]2CC[C@H]1N2C(=O)NC1CCCCC1		7.94 µM (active)
Cc1noc(C)c1S(=O)(=O)N(C)C[C@H]1Oc2c(NC(=O)Nc3ccc4c(c3)OCO4)cccc2C(=O)N([C@H](C)CO)C[C@@H]1C	7.05%	
COC(=O)C1=C(c2cc3ccccc3s2)C[C@@H]2CC[C@H]1N2C(=O)NC(C)C	-26.4%	
Cc1ccc(C)c(S(=O)(=O)N(C)c2ccc(OC(=O)C3CCN(C(=O)c4ccc(F)cc4)CC3)cc2)c1	11.6%	
C(#CCN1CCOCC1)CCCN1CCOCC1	2.92%	
O=C(CSc1nc(-c2ccccc2)cs1)Nc1cccc([N+](=O)[O-])c1		11.2 µM (active)
CCNCCC(=O)N1c2ccccc2Sc2ccc(NC(=O)OCC)cc21		12.6 µM (active)
COc1ccccc1CN(C)C(=O)c1cc2ccccc2o1	4.38%	
CCCCn1c(N)c(N(CC(C)C)C(=O)C2CSC3(C)CCC(=O)N23)c(=O)[nH]c1=O (centres undefined)	0.302%	
c1ccc(CCc2ccccn2)cc1	21.4%	

Compound	activity change, negative = inhibition	Potency
O=C(NCCCO)c1cc2c([nH]c3ccccc32)c(-c2ccc(F)cc2)n1		14.1 µM (active)
O=c1c2ccccc2nc2n1C(CSc1ccc(Cl)cc1)CN2 (centres undefined)	-18.2%	
Cc1ccc(SCC(=O)Nc2nncs2)cc1	-2.67%	
COc1ccc(C(=O)CN2C(=O)NC3(CCc4ccccc43)C2=O)c(OC)c1 (centres undefined)	4.95%	
COc1cccc(N(CC(=O)Nc2cccc(N(C)S(C)(=O)=O)c2)S(C)(=O)=O)c1	-10.5%	
Cc1ccc(C(=O)NCC(=O)NC2CC2)cc1	15.4%	
CC(=O)Cn1cnc2c(cnn2-c2ccccc2)c1=O	-0.203%	
CSc1nsc(SCC(=O)Nc2cc(C(=O)O)ccc2C)n1	28.5%	
CCSc1nnc(NC(=O)c2ccc(C)cc2)s1	13.7%	
O=C(c1ccc2c(c1)N(Cc1ccc(F)cc1)C(=O)CS2)N1CCOCC1	14.1%	
Cn1c(N)c(C(=O)COC(=O)/C=C/c2cccc(C(F)(F)F)c2)c(=O)n(C)c1=O	5.92%	
CC(C)(C)c1cc(C(=O)N/N=C/c2ccc([N+](=O)[O-])s2)n[nH]1		25.1 µM (active)
Cc1cc2c(cc1C)NC1(C[C@H]3CCC(=O)N4CC[C@@H](C1)[C@@H]34)C(=NC(C)(C)CC(C)(C)C)N2 (some centres undefined)	-6.36%	
CN(c1ccccc1)S(=O)(=O)c1cccc(C(=O)NNC(=O)c2ccncc2)c1	-10.3% [at 8.37 µM]	
Cc1cc(C)c(S(=O)(=O)NCC(c2ccc3c(c2)OCO3)N2CCOCC2)c(C)c1 (centres undefined)	13.2%	
Cc1cc(OCCCC(=O)NCCN2C(=O)S/C(=C\c3cccnc3)C2=O)ccc1Cl		10 µM (active)
CN(C)S(=O)(=O)c1cccc(NC(=O)COc2ccc3ccccc3c2)c1		22.4 µM (active)
CCOC(=O)CC1COCCN1C(=O)c1cc(COc2ccc(F)c(F)c2)on1 (centres undefined)	-11.4%	
COC(=O)Cc1nc2c(N)nc(N)nc2[nH]c1=O	5.65%	
CC(=O)Oc1ccc(C(=O)Nc2nccs2)cc1	10.5%	
O=C(OCC(=O)N1CCCCCC1)c1ccc(Cl)nc1	9.32%	
CC(C)(C)OC(=O)C[C@@H]1C/C=C\C[C@@H](CC(=O)N[C@H](CO)Cc2ccccc2)C(=O)NC[C@@H](c2ccccc2)OC1=O	2.19%	
O=C(OCc1cc(=O)n2ccsc2n1)C1(c2ccc(Cl)cc2)CC1	-13.4%	
O=C(Nc1ccc(F)c([N+](=O)[O-])c1)C1CCCO1 (centres undefined)	0.692%	
O=[N+]([O-])c1ccc(NS(=O)(=O)c2ccccc2)c(Cl)c1	-7.59%	

Compound	activity change, negative = inhibition	Potency
COc1ccc(C)cc1NC(=O)NCc1ccccn1	0.829%	
Cc1ccccc1NC(=O)Cn1c(=O)n(CC2CCCO2)c(=O)c2ccccc21 (centres undefined)	14.2%	
CSc1nnc(NC(=O)c2nc(S(=O)(=O)Cc3ccc(C)cc3)ncc2Cl)s1		12.6 µM (active)
CCOC(=O)C1=C(c2ccccc2)NC(=O)NC1c1cc(OC)c(OC)cc1OC (centres undefined)	20.3%	
Cc1ccc(CNC(=O)c2cccc3c2C(=O)c2ccc(N4CCC(C)CC4)cc2S3(=O)=O)cc1		10 µM (active)
O=C(NCCCN1CCOCC1)c1cn(-c2ccccc2)nc1-c1ccc(F)cc1	-20.5%	
O=C(COC(=O)/C=C/c1ccc(OC(F)F)cc1)NC1CCCCC1	7.61%	
CCN(CC)C(=O)c1nc[nH]c1C(=O)N(C)Cc1ccccc1	15.3%	
CC(NC(=O)CSc1nc2c(cc1C#N)CN(C)CC2)c1ccccc1 (centres undefined)	-20.5%	
CCOc1ccc2[nH]c(C(=O)N/N=C/c3cccc(OC)c3OC)cc2c1		12.6 µM (active)
Cc1csc(SCC(=O)N(c2ccccc2)C(C)C)n1	13.2%	
CN[C@H](C(=O)NC[C@H]1O[C@@H](n2cnc3c(N)ncnc32)[C@H](O)[C@@H]1O)[C@@H](C)OCc1ccccc1	49.9%	
NC(=O)c1ccc(CN2CCC(Cc3ccccc3)CC2)cc1		11.2 µM (active)
NC(=O)C1CCN(C(=O)COc2cccc3cccnc23)CC1	19.5%	
O=C(COC(=O)c1cc[n+]([O-])cc1)Nc1ccc(Cl)c(C(F)(F)F)c1	0.896%	
O=C(O)C1CCN(S(=O)(=O)N2CCOCC2)CC1		22.4 µM (active)
O=C(O)C(=Cc1ccccc1[N+](=O)[O-])c1ccccc1	5.61%	
COc1ccc(NC(=O)C2=NNC(=O)CC2)cc1S(=O)(=O)N1CCCCC1	10.7%	
Cc1ccc([C@@H]2CC=C(C(=O)O)[C@H](c3cccc(Cl)c3)N2S(=O)(=O)c2ccc(C)cc2)cc1	23.6%	
COc1ccccc1CNC(=O)c1ccc(CS(=O)(=O)c2ccccc2)o1	5.83%	
N#Cc1c2c(c(-c3ccccc3)[nH]c1=O)CCCC2	-1.49%	
Cc1cccc(NC(=O)c2cccc(S(=O)(=O)N3CCCC3)c2)n1	7.31%	
COc1ccccc1NC(=O)COC(=O)CNC(=O)C1CCCCC1	-14.3%	
COc1ccc(S(=O)(=O)N2CCN(C(=S)NCC3CCCO3)CC2)cc1OC (centres undefined)	-3%	
COC(=O)c1ccc(NCc2cc(O)ccc2O)cc1		5.01 µM (active)

Compound	activity change, negative = inhibition	Potency
CC(Sc1nncs1)C(=O)NCc1ccc2c(c1)OCO2 (centres undefined)	9.22%	
CC(C)(C)OC(=O)N(Cc1ccccc1)Cc1ccc(OCc2cccc(NC(=O)c3ccccc3)c2)cc1	-4.99% [at 8.37 µM]	
CCN(CC)S(=O)(=O)c1ccc(N(C)CCc2ccc(OC)c(OC)c2)nc1	-23.1%	
COc1ccccc1CNC(=O)COC(=O)c1cccs1	4.7%	
COc1ccc(C(=O)Nc2nc(-c3ccc(S(=O)(=O)N4CCOCC4)cc3)cs2)cc1		35.5 µM (active)
CCC(=O)c1cn(CCOc2ccccc2OC)c2ccccc12		8.91 µM (active)
Cc1csc(=O)n1CCC(=O)OCC(=O)NNC(=O)c1ccc(Br)cc1	7.44%	
Cc1cc(C)cc(-c2nnc(SCC(=O)NC3CC3)o2)c1	0.418%	
CCCOc1ccccc1C1CC(=O)Nc2cc3c(cc21)OCO3 (centres undefined)		2.24 µM (active) and 3.55 µM (active)
Cc1ccc(Cn2c(C)c3cnn(CC(=O)NCCN4CCOCC4)c(=O)c3c2C)cc1	3.09%	
CC(C)(C)N(CC#CCC(O)(c1ccccc1)C1CCCC1)CCO (centres undefined)	-21.1%	
COc1ccc(OC)c(NC(=O)c2ccc3c(c2)C(=O)N(c2ccc(OC(C)=O)cc2)C3=O)c1	10.5%	
O=C(CNC(=O)c1ccco1)NNC(=O)c1ccc(Br)cc1	20.7%	
COc1cccc(/C=N/Nc2cc(C)nc(-c3ccccc3O)n2)c1O		12.6 µM (active)
O=C(CSc1nnnn1-c1ccccc1)NCc1ccco1	-12.8%	
CN(Cc1cnccn1)C(=O)c1cc(COc2cccc(C(F)(F)F)c2)on1	-13.9%	
Brc1ccc2nc(N3CCCC3)sc2c1		11.2 µM (active)
CCOC(=O)c1ccc(NC(=O)Cn2cnc3cc(C)c(C)cc32)cc1		3.55 µM (active)
Cc1cccc(C(=O)NCCCN(C)CCCNC(=O)c2cccc(C)c2)c1	-16.5%	
O=C(COC(=O)Cc1c[nH]c2ccccc12)NCCc1ccccc1	3.54%	
CCCOC(=O)c1[nH]c2c(c1C)C(=O)CC(c1cc(OC)c(OC)c(OC)c1)C2 (centres undefined)		4.47 µM (active)
CC(C)(CNC(=O)CNC(=O)C1CCCCC1)N1CCOCC1	7.89%	
Cc1occc1C(=O)Nc1cccc(S(=O)(=O)N2CCOCC2)c1	-4.28%	
CC(C)COc1ccc(C(=O)NNC(=O)CCC(=O)c2cccs2)cc1	1.77%	
